ATG4B inh = ATG4B (human) cysteine protease inhibition | Q9Y4P1 | ATG4B cleavage of LC3-PLA2, NBD-HPC fluorescence, 1 h | inhibition, % at 8.33 µM | 340,000 tested, 0.51% active; in the data active = inhibition above about 40%
Target sequence (Q9Y4P1 whole entry, looked up): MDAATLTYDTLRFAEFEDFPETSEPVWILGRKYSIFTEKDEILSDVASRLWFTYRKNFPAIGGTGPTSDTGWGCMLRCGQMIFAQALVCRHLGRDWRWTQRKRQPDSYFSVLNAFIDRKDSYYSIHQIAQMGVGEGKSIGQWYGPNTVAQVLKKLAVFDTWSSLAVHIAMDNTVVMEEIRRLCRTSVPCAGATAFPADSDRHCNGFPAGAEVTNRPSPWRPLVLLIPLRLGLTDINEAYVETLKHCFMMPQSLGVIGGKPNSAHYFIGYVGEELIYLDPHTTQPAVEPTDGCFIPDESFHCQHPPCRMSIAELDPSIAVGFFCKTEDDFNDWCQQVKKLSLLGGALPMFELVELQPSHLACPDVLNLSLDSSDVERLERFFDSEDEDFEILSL
NSD2 inh = NSD2 (human) methyltransferase inhibition; NSD2 peptide methylation, AlphaScreen, 120 min; inhibition, % at 12.5 µM; 310,000 tested, 0.54% active; AID 743445
Vif imaging = blocks HIV Vif function | 340,000 tested, 0.35% active | inhibition, % at 7.49 µM | HEK293T cells, Vif self-association by quenched fluorescence, imaging, 24 h | AID 602346; in the data active = inhibition above about 50%, passing the limit was not always enough
Glyco luc inh = blocks N-linked glycosylation in D54 reporter cells; D54 ERlucT glycosylation luciferase reporter, 24 h; percent of 100 nM tunicamycin response; reporter increase, % at 12.5 µM; 360,000 tested, 0.23% active;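 active = mean luciferase reporter signal, scaled so untreated is 0 and the glycosylation-blocking control 100, at or above a set limit in every replicate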;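 also: luciferase carries N-glycosylation sites so blocking glycosylation raises the light; 0% = median of neutral control wells and 100% = median of 100 nM tunicamycin wells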
CaV13 ICDI inh = Primary screen for inhibitors of IQ motif and Ca2+-dependent inactivation inhibitor domain binding in CACNA1D, Förster resonance energy transfer in living cells, … | AID 743397 | HEK cells, CFP/YFP FRET ICDI-IQ, plate reader, 10 min; percent FRET-ratio fall versus neutral wells | 340,000 tested, 0.098% active | inhibition, % at 12.3 µM;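 active = mean replicate inhibition of at least 30% and at least 1% of replicates passing that level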;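 also: 0% = median of the neutral control wells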
Pemphigus Ab inh = blocks pemphigus antibody binding to human desmoglein-3 | binding (percent of control), % at 10 µM | 310,000 tested, 0.48% active | P32926 | AID 588358 | DSG3-coupled beads, scFv-anti-DSG3-GFP binding, flow cytometry; stronger effect = lower value;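 active = binding more than 3 SD below its plate's average and above zero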;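 also: hits lower antibody fragment binding to DSG3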
ATG4B conf = confirmation of human ATG4B inhibitors. shares compounds with ATG4B inh. inhibition, % at 8.33 µM. ATG4B protease fluorescent substrate cleavage assay. 320 tested, 92% active; in the data active = inhibition above about 39%
PLA2 ctr = counter-screen for ATG4B inhibitors: human phospholipase A2. shares compounds with ATG4B inh. purified PLA2, NBD-C6-HPC fluorescence, 45 min. inhibition, % at 8.33 µM. 1,600 tested, 66% active. AID 588402
Target sequence (P04054 whole entry, looked up): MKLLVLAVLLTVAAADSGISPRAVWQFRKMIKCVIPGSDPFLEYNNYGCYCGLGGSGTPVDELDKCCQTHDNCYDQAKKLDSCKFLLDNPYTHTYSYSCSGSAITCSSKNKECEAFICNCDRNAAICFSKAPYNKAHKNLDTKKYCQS
* hit, by the source's call; x = no result given. Most compounds without a hit are left out; they make up all but 1.9% or so of the library. Rule as the data show it, unless noted: active = inhibition above about 50%; inactive = the rest.

SMILES	ATG4B inh	NSD2 inh	Vif imaging	Glyco luc inh	CaV13 ICDI inh	Pemphigus Ab inh	PLA2 ctr	others
O=C1/C(=C/c2c[nH]c3ccccc23)CCC/C1=C\c1c[nH]c2ccccc12	75*	-2	11	-1	-7	120	75*
O=C(Nc1nnc(Cc2c[nH]c3ccccc23)s1)c1ccc(Cl)cc1Cl	52*	3	-3	0	-16	x	51*
O=C(/C=C/c1ccco1)N(Cc1cccc(Cl)c1)C1CCS(=O)(=O)C1 (stereo not drawn)	-11	1	-5	-1	-5	x	x
Cc1cccc(NC(=S)NC(=O)c2ccco2)c1C	-1	2	x	-2	x	110	x
O=S(=O)(c1ccccc1)N1CCN(c2cccc(Cl)c2)CC1	51*	3	-3	2	-19	118	61*
Cc1cccc(Cn2nc(C)c(NC(=O)c3ccc(F)cc3)c2C)c1	-11	1	-3	-1	4	109	x
Cc1nn(Cc2c(F)c(F)c(F)c(F)c2F)c(C)c1NC(=O)c1cccc(COc2ccc(Cl)cc2)c1	57*	-4	-23	-4	-9	103	68*
O=[N+]([O-])c1ccc(N/N=C/c2sc(N3CCOCC3)nc2-c2ccccc2)c(S(=O)(=O)Nc2ccccc2Cl)c1	62*	8	8	0	-7	132	26
O=C(CSc1ccc(Br)c2cccc(Cl)c12)Nc1ccc(S(=O)(=O)Nc2nccs2)cc1	48*	25	14	2	-5	100	53*
C/C(N)=C(/C#N)C(=O)COC(=O)c1ccncc1	-7	5	-4	0	-5	99	x
O=C(CN1C(=O)CSc2ccc(S(=O)(=O)N3CCOCC3)cc21)N1CCCCC1	-4	-7	-7	2	-2	90	x
CCCCCCCOC(=O)C[N+](C)(C)CCOC1CC2CCC1(C)C2(C)C (stereo not drawn)	53*	3	-5	10	-5	112	41	ATG4B conf=48*
Cc1cc(OC(=O)c2ccccc2Cl)c([N+](=O)[O-])c(=O)[nH]1	-1	x	6	1	-5	101	x
c1ccc2c(C(c3nnnn3-c3ccc4c(c3)OCCO4)N3CCOCC3)ccnc2c1 (stereo not drawn)	x	x	x	x	-7	x	x
O=C(NCc1ccc(F)cc1)Nc1ccc(Cl)cc1	46*	13	1	-1	1	119	54*
COc1cccc(NS(=O)(=O)c2cn(C)c(=O)n(C)c2=O)c1	-4	x	11	0	-4	104	x
Cc1ccc(C(=O)Nc2nc(-c3ccco3)c(-c3ccco3)s2)o1	40*	-1	-13	12	-4	97	47	ATG4B conf=64*
COc1cccc(CNC(=S)Nc2cccc(Cl)c2C)c1	54*	0	-9	-4	-9	100	65*
O=C(O)c1cccc(CSc2nc(-c3ccc(Cl)cc3)cc(C(F)(F)F)n2)c1	52*	0	2	5	-8	98	45	ATG4B conf=62*
Cc1cc2oc(=O)cc(-c3ccccc3)c2c(C)c1-c1ccc(CO)cc1	-11	x	-2	0	-6	100	x
COc1ccccc1N(CC(=O)Nc1ccccc1C(=O)NCC(C)C)S(C)(=O)=O	-5	-1	3	-3	-13	101	x
COc1ccc(-c2cc(C(=O)Oc3ccc([N+](=O)[O-])cc3)c3ccccc3n2)cc1	4	2	7	-1	-3	103	x
Cc1cc(NC(=O)CSCC(=O)N2CCN(c3ccccc3)CC2)no1	16	-2	10	0	-9	93	x
C=CCn1c(SCC(=O)c2ccc(OC)cc2)nnc1-c1cc2cccc(OC)c2o1	-3	0	-10	-2	-1	112	x
Cc1c(CCOC(=O)C23CC4(C)CC(C)(CC(C)(C4)C2)C3)sc[n+]1CC(=O)c1ccccc1	47*	5	-8	-14	12	89	47	ATG4B conf=51*
SMILES	ATG4B inh	NSD2 inh	Vif imaging	Glyco luc inh	CaV13 ICDI inh	Pemphigus Ab inh	PLA2 ctr	others
Oc1cccc2cnccc12	-3	-1	-4	-3	-5	99	x
O=C(O)c1ccc(N/N=C/c2ccc(OC(=O)c3ccccc3Cl)cc2)cc1	94*	2	x	-19	-3	101	96*
COC(=O)c1cccc(NC(=S)Nc2cccc(Cl)c2C)c1	58*	-1	2	1	-7	88	56*
CCN(CCCn1c(SCC#N)nc2ccccc2c1=O)c1ccccc1	44*	-2	-2	-5	-3	80	45
Cc1nn(-c2ccccc2)nc1CNC(=O)C(C)Cc1ccccc1 (stereo not drawn)	-12	x	16	-1	-10	101	x
COc1ccc(COCC(O)CN(Cc2ccco2)Cc2ccccc2O)cc1 (stereo not drawn)	8	x	-4	-2	-8	98	x
COc1ccc(CCNC(=O)CCC(=O)N2CC(C)Oc3ccccc32)cc1OC (stereo not drawn)	2	x	0	1	-6	101	x
COC(=O)c1cc2sc(Cl)cc2n1CC(=O)Nc1ccc(OC)c(OC)c1OC	-1	-1	0	5	-13	77	x
COc1ccccc1NC(=O)C[n+]1ccccc1C	-6	-2	6	1	1	115	x
O=C(NCCCn1ccnc1)c1cc(C(=O)C2CCCCC2)c[nH]1	0	-6	5	-1	-6	x	x
CCCCCCNC(=O)CC(c1ccccc1)c1cc(Br)ccc1O (stereo not drawn)	41*	x	-10	-8	x	102	56*
Cc1cc(/C=C2/C(=N)N3C(=NC2=O)SN=C3S(C)(=O)=O)c(C)n1-c1ccc(F)cc1	4	4	-3	1	-7	104	x
CN1CCN(C(c2ccc(F)cc2)c2ccc3cccnc3c2O)CC1 (stereo not drawn)	0	12	1	0	x	99	x
O=C(O)c1cc2c(cc1NC(=O)c1ccccc1C(F)(F)F)OCCCO2	63*	8	8	1	-4	x	63*
O=C1Nc2ccc(Cl)cc2C12Nc1ccccc1-c1nnc(SCc3ccccc3F)nc1O2 (stereo not drawn)	50*	7	-4	2	-8	108	63*
CCc1cccc(C)c1NC(=O)COC(=O)c1c2c(nc3ccccc13)/C(=C\c1cccs1)CCC2	46*	4	-4	-3	-10	91	47

Assay outcomes deposited in PubChem BioAssay by several laboratories.
